Shown are actives, neighbours in structure and some others; about 13% of the full set was active somewhere.
Pf growth 96h – P. falciparum growth inhibition at 96 hour, primary screen for plastid delayed-death inhibitors. P. falciparum luciferase reporter growth, 96 h. Potency, µM (titrated, usually from 28.7 µM), inactives show top-dose activity change, negative = inhibition, most hits filed as inhibitors. actives 6.9% (n = 320,000); also: potency is read from the fitted curve at half-maximal effect
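Parasite growth measured via integrated firefly luciferase reporter in P. falciparum. Infected erythrocytes at 2% hematocrit, 0.05% parasitemia final were treated 96 hours at 37 C under 5% CO2, and luminescence was read.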
Pf growth 48h – P. falciparum growth inhibition at 48 hours (one generation) | actives 5.9% (n = 310,000) | P. falciparum luciferase growth in erythrocytes, 48 h | Potency, µM (top dose mostly 28.7 µM), without a hit: at the highest dose activity change, negative = inhibition, hits mostly inhibitors; also: potency is read from the fitted curve at half-maximal effect
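In quantitative HTS format, infected erythrocytes bearing luciferase-reporter parasites were treated for a single generation at 37 C. Luminescence after adding detection reagent served as the growth measure.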
HCMV inh – inhibitors of human cytomegalovirus; HFF cells, HCMV-luciferase reporter, 72 h; hits give low values; activity change, negative = inhibition, % at 57.5 µM; actives 4.5% (n = 410,000); AID 1259415; in the data active = activity change below about -60%; inconclusive = no clear call, values can overlap the other calls; inactive = above about -39%
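Two compound doses tested in HFFs infected with HCMV-luciferase, MOI 1 PFU/cell, 72 h at 37C. Lysate luminescence read with OneGlo; data normalized against buffer-only and 10uM Salinomycin inhibitor controls.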
HCV inh – HCV inhibition. Huh7.5.1 HCVcc-Cre infection, luciferase reporter, 44 h. Potency, µM (highest dose often 41.8 µM), for the others: at the top dose activity change, negative = inhibition, actives largely listed as inhibitors. actives 3.4% (n = 340,000); also: potency is read from the fitted curve at half-maximal effect
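1,000 cells/well; 4 h culture; + compound; + HCVcc-Cre (~0.5 moi); 44 h; luciferase substrate, RT 15 min; read 15 sec.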
The depositor's hits bear a star; i = inactive; ? = inconclusive; / = no result shown. Unless noted, calls follow the shape of the dose curve; as a rule, active = well fitted inhibition curve with a large enough effect; inconclusive = small, poorly fitted or top-dose-only effect, or another doubt; inactive = no such curve, though single readings can be large or run the other way. % is scaled to controls: 0 for no effect and ±100 for the full control effect.

SMILES | Pf growth 96h | Pf growth 48h | HCMV inh | HCV inh
CC1N=C2c3ccccc3N=C(SCC(=O)NCCc3ccc(Cl)cc3)N2C1=O (stereo not drawn) | / | / | -15 | /
CCC1Oc2ccccc2N(CC(=O)NCc2ccccc2)C1=O (stereo not drawn) | / | / | 2 | /
CC(C)NC(=O)c1nnc2n1CCN(Cc1cccc3c1OCO3)C2 | / | / | -13 | /
Cc1ccc2c(CSc3nc4nc(C)cc(C)n4n3)cc(=O)oc2c1 | ? | ? | -12 | -17%
Cc1csc(SCC(=O)Nc2sccc2C(N)=O)n1 | 270% | 294% | 110 | 16%
COc1ccc(CCN2C(=S)NC3CC2(C)Oc2ccc([N+](=O)[O-])cc23)cc1OC (stereo not drawn) | 12µM* | / | -7 | 4.5µM*
Oc1ccccc1CN1CCN(C(O)(c2ccccc2)c2ccccc2)CC1 | 5.2µM* | 5.9µM* | 52 | ?
O=C(Nc1ccc(Oc2cccnc2)cc1)C1CCN(Cc2cc(Cl)ccc2O)CC1 | ? | 1.3µM* | -83* | ?
COc1ccc(Nc2oc(-c3ccc(COc4cccc(C)c4)o3)nc2C#N)cc1 | / | / | -37 | /
O=C(COc1ccc(C(=S)N2CCOCC2)cc1)Nc1ccccc1C(F)(F)F | ? | 36% | -87* | ?
C[C@@H]1C[C@H]2[C@@H]3CCC4=CC(=O)C=C[C@]4(C)[C@@]3(F)[C@@H](O)C[C@]2(C)[C@@]1(O)C(=O)CO | ? | 1% | 120 | 10%
Cc1cc(=O)n(CC(=O)N2CCCCC2)c2c1c(C)nn2C | / | / | 0 | /
CCCSc1nc2c(c(=O)[nH]1)C(c1ccc(F)cc1F)CC(=O)N2 (stereo not drawn) | / | / | 2 | /
Cn1c(C(=O)N2CCCC(C(=O)NCCCSC3CCCCC3)C2)cc2sccc21 (stereo not drawn) | 42% | ? | -61* | ?
Nc1nc(N)c2cc(Sc3ccc4ccccc4c3)ccc2n1 | ? | 0.0074µM* | -84* | 11µM*
O=C(COc1ccccc1-c1nc(-c2ccccc2)no1)Nc1cccc([N+](=O)[O-])c1 | / | / | 12 | /
Cc1cccc2c1-c1sc(C(=O)NCCCN3CCCC(C)C3)cc1CO2 (stereo not drawn) | 11% | ? | -23 | 11µM*
C=CCSC1=C(C#N)C(c2ccccc2Cl)C(C(=O)c2cccs2)C(O)(C(F)(F)F)N1 (stereo not drawn) | ? | 20% | -70* | ?
COCc1nnc(NS(=O)(=O)c2ccccc2)s1 | 1µM* | 4% | 10 | 0%
COc1ccccc1NC(=O)Cc1nc(CCl)cs1 | -6% | -19% | -2 | 7%
Cc1cc(C)cc(NC(=O)C2CCCN(c3cnccn3)C2)c1 (stereo not drawn) | / | / | 55 | /
O=c1[nH]c2cc3c(cc2cc1CN(Cc1nnnn1C1CCCC1)C1CCCC1)OCCO3 | 9.3µM* | / | -5 | ?
CCCNC(=O)c1cc2c(c(-c3cccc(-c4ccc(F)cc4)c3)n1)[C@@H](CCO)N(S(=O)C(C)(C)C)C2 (stereo partly drawn) | / | / | -96* | /
COc1ccccc1/C=C/C(=O)c1c2c(c(C)[nH]c1=O)CCCC2 | ? | ? | -109* | /
Cc1ccc(C)c(N2CCN(C(=O)c3ccc(Cn4c(=S)[nH]c5ccc(N6CCOCC6)cc5c4=O)cc3)CC2)c1 | 4.1µM* | 2.6µM* | 86 | ?
SMILES | Pf growth 96h | Pf growth 48h | HCMV inh | HCV inh
COc1ccc(CCC(C)N2CCC(Oc3ccc(C(=O)N4CCCC4)cc3)CC2)cc1 (stereo not drawn) | ? | 12µM* | -8 | ?
CCC(Oc1ccc(F)cc1)C(=O)Nc1c(C(=O)c2ccc(C)cc2)oc2ccccc12 (stereo not drawn) | / | / | -27 | /
CCCNCC1C(Oc2ccc(Cl)cc2Cl)C(=O)N1c1cccc(C)c1C (stereo not drawn) | -7% | ? | -90* | 32µM*
Cc1cc(N2CCN(c3ccccc3)CC2)n2cc(-c3ccccc3)nc2n1 | 7.4µM* | ? | 20 | 19%
Cc1cccc(NC(=O)[C@H](C)NC(=O)[C@@H]2Cc3ccccc3CN2C(=O)OC(C)(C)C)c1 | -9% | ? | -31 | -7%
CCN(CC)S(=O)(=O)c1ccc(N2CCOCC2)c(NC(=O)c2cccc3c(=O)c(C)c(-c4ccccc4)oc23)c1 | / | / | -8 | 8.9µM*
COc1ccc(CN2C(=O)C(NC(=O)c3ccc(C)cc3)(C(F)(F)F)N=C2c2ccccc2)cc1 (stereo not drawn) | / | / | -2 | /
Cn1c(=O)[nH]c(=O)c2c1nc(N1CCOCC1)n2Cc1ccccc1 | / | / | 3 | /
COC(=O)c1sc(-c2ccccc2)cc1NC(=O)Nc1ccc(F)cc1 | / | / | -30 | /

Screening data as filed in PubChem BioAssay.
